Measurements: PubChem BioAssay AID1159580 (chemical genetic matrix, 2015)
Several values for one entry are separate records, joined by “and”; a condition that tells them apart may be missing. Identical values can stand only once. The whole screen tested about 5,500 compounds, of which about 2,000 (36%) were called active. Another 18% or so got no clear call; they are omitted. Rule as the data show it: active = normalized growth mostly below about 0.91 (no sharp cut-off); inconclusive = no clear call, values can overlap the other calls; inactive = mostly above about 0.92. The list shows a part of the results.

Assay: chemical genetic growth profiling, strain panel (AID 1159580);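 also: tested at 20 µM; growth read once vehicle control cultures reached saturation at 30 °C; 1 = growth at the plate median or of vehicle wells; lower values mean less growth of the strain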
Details: growth OD

Measured: normalized growth

CN(C)CCC=C1c2ccccc2CCc2ccccc21
active: S. cerevisiae deletion strains, locus YNL209W, strain ssb2, stronger effect = lower value 0.897
inactive: S. cerevisiae deletion strains, locus YJR066W, strain TOR1, stronger effect = lower value 0.983 | S. cerevisiae deletion strains, locus YJR075W, strain HOC1, stronger effect = lower value 0.981 | S. cerevisiae deletion strains, locus YKL009W, strain mrt4, stronger effect = lower value 0.998 | S. cerevisiae deletion strains, locus YKL068W, stronger effect = lower value 0.998 | S. cerevisiae deletion strains, locus YKL085W, strain MDH1 (second series), stronger effect = lower value 0.996 | S. cerevisiae deletion strains, locus YKL085W, strain MDH1, stronger effect = lower value 0.996 | S. cerevisiae deletion strains, locus YKL160W, strain elf1, stronger effect = lower value 1.01 | S. cerevisiae deletion strains, locus YKL190W, strain CNB1, stronger effect = lower value 1.01 | S. cerevisiae deletion strains, locus YKR001C, strain vps1, stronger effect = lower value 0.985 | S. cerevisiae deletion strains, locus YKR026C, strain gcn3, stronger effect = lower value 0.998 | S. cerevisiae deletion strains, locus YKR091W, strain srl3, stronger effect = lower value 0.964 | S. cerevisiae deletion strains, locus YLL001W, strain dnm1, stronger effect = lower value 1.02 | S. cerevisiae deletion strains, locus YLL026W, stronger effect = lower value 1 | S. cerevisiae deletion strains, locus YLL041C, strain sdh2, stronger effect = lower value 0.986 | S. cerevisiae deletion strains, locus YLR027C, strain aat2, stronger effect = lower value 0.997 | S. cerevisiae deletion strains, locus YLR039C, strain RIC1, stronger effect = lower value 1.05 | S. cerevisiae deletion strains, locus YLR058C, strain SHM2, stronger effect = lower value 1.01 | S. cerevisiae deletion strains, locus YLR102C, strain apc9, stronger effect = lower value 0.987 | S. cerevisiae deletion strains, locus YLR113W, strain HOG1, stronger effect = lower value 1.02 | S. cerevisiae deletion strains, locus YLR221C, strain rsa3, stronger effect = lower value 0.94 | S. cerevisiae deletion strains, locus YLR258W, strain gsy2, stronger effect = lower value 0.972 | S. cerevisiae deletion strains, locus YLR262C, strain YPT6 (second series), stronger effect = lower value 1.06 | S. cerevisiae deletion strains, locus YLR262C, strain YPT6, stronger effect = lower value 1.1 | S. cerevisiae deletion strains, locus YLR268W, strain sec22, stronger effect = lower value 0.998 | S. cerevisiae deletion strains, locus YLR320W, strain mms22, stronger effect = lower value 0.95 | S. cerevisiae deletion strains, locus YLR330W, strain CHS5, stronger effect = lower value 1.01 | S. cerevisiae deletion strains, locus YLR342W, strain FKS1 (second series), stronger effect = lower value 0.981 | S. cerevisiae deletion strains, locus YLR342W, strain FKS1, stronger effect = lower value 0.963 | S. cerevisiae deletion strains, locus YLR357W, strain rsc2, stronger effect = lower value 0.92 | S. cerevisiae deletion strains, locus YLR370C, strain arc18, stronger effect = lower value 0.956 | S. cerevisiae deletion strains, locus YLR371W, strain rom2, stronger effect = lower value 1 | S. cerevisiae deletion strains, locus YLR384C, strain iki3, stronger effect = lower value 0.988 | S. cerevisiae deletion strains, locus YLR418C, strain cdc73, stronger effect = lower value 0.985 | S. cerevisiae deletion strains, locus YML016C, strain PPZ1, stronger effect = lower value 1 | S. cerevisiae deletion strains, locus YML032C, strain rad52, stronger effect = lower value 0.993 | S. cerevisiae deletion strains, locus YML120C, strain ndi1, stronger effect = lower value 0.986 | S. cerevisiae deletion strains, locus YML124C, strain tub3, stronger effect = lower value 0.99 | S. cerevisiae deletion strains, locus YMR058W, strain fet3, stronger effect = lower value 0.979 | S. cerevisiae deletion strains, locus YMR078C, strain ctf18, stronger effect = lower value 1 | S. cerevisiae deletion strains, locus YMR125W, strain sto1, stronger effect = lower value 0.924 | S. cerevisiae deletion strains, locus YMR129W, stronger effect = lower value 0.971 | S. cerevisiae deletion strains, locus YMR205C, strain PFK2, stronger effect = lower value 0.995 | S. cerevisiae deletion strains, locus YMR223W, strain ubp8, stronger effect = lower value 1 | S. cerevisiae deletion strains, locus YMR231W, strain pep5, stronger effect = lower value 0.987 | S. cerevisiae deletion strains, locus YMR263W, strain SAP30, stronger effect = lower value 1.01 and 1.02 | S. cerevisiae deletion strains, locus YMR307W, strain GAS1, stronger effect = lower value 1.04 and 1.01 | S. cerevisiae deletion strains, locus YNL067W, strain RPL9B, stronger effect = lower value 1.01 | S. cerevisiae deletion strains, locus YNL071W, strain lat1, stronger effect = lower value 0.998 | S. cerevisiae deletion strains, locus YNL153C, strain GIM3, stronger effect = lower value 1 and 0.972 | S. cerevisiae deletion strains, locus YNL175C, strain NOP13, stronger effect = lower value 1.01 | S. cerevisiae deletion strains, locus YNL183C, strain NPR1, stronger effect = lower value 0.998 | S. cerevisiae deletion strains, locus YNL197C, strain WHI3, stronger effect = lower value 1.06 | S. cerevisiae deletion strains, locus YNL224C, strain SQS1, stronger effect = lower value 1.03 | S. cerevisiae deletion strains, locus YNL233W, strain BNI4, stronger effect = lower value 1.01 | S. cerevisiae deletion strains, locus YNL248C, strain rpa49, stronger effect = lower value 0.915 | S. cerevisiae deletion strains, locus YNL250W, strain rad50, stronger effect = lower value 0.995 | S. cerevisiae deletion strains, locus YNL271C, strain bni1, stronger effect = lower value 1 | S. cerevisiae deletion strains, locus YNL298W, strain CLA4, stronger effect = lower value 0.991 | S. cerevisiae deletion strains, locus YNL307C, strain MCK1, stronger effect = lower value 0.999 | S. cerevisiae deletion strains, locus YNL322C, strain KRE1 (second series), stronger effect = lower value 0.997 | S. cerevisiae deletion strains, locus YNL322C, strain KRE1, stronger effect = lower value 1.01 | S. cerevisiae deletion strains, locus YNR049C, strain mso1, stronger effect = lower value 0.974 | S. cerevisiae deletion strains, locus YNR052C, strain pop2, stronger effect = lower value 0.998 | S. cerevisiae deletion strains, locus YOL012C, strain htz1 1.09 | S. cerevisiae deletion strains, locus YOL147C, strain pex11, stronger effect = lower value 1 | S. cerevisiae deletion strains, locus YOR001W, strain rrp6, stronger effect = lower value 0.971 | S. cerevisiae deletion strains, locus YOR061W, strain CKA2, stronger effect = lower value 1.01 | S. cerevisiae deletion strains, locus YOR069W, strain VPS5, stronger effect = lower value 1.01 | S. cerevisiae deletion strains, locus YOR070C, strain gyp1, stronger effect = lower value 0.975 | S. cerevisiae deletion strains, locus YOR080W, strain dia2, stronger effect = lower value 0.987 | S. cerevisiae deletion strains, locus YOR083W, strain WHI5 (second series), stronger effect = lower value 1.08 | S. cerevisiae deletion strains, locus YOR083W, strain WHI5, stronger effect = lower value 0.975 | S. cerevisiae deletion strains, locus YOR106W, strain vam3, stronger effect = lower value 0.96 | S. cerevisiae deletion strains, locus YOR136W, strain idh2, stronger effect = lower value 0.984 | S. cerevisiae deletion strains, locus YOR144C, strain elg1, stronger effect = lower value 0.977 | S. cerevisiae deletion strains, locus YOR184W, strain ser1, stronger effect = lower value 0.991 | S. cerevisiae deletion strains, locus YOR231W, strain MKK1, stronger effect = lower value 1.05 | S. cerevisiae deletion strains, locus YOR265W, strain rbl2, stronger effect = lower value 0.98 | S. cerevisiae deletion strains, locus YOR270C, strain vph1, stronger effect = lower value 0.87 | S. cerevisiae deletion strains, locus YOR290C, strain snf2, stronger effect = lower value 0.938 | S. cerevisiae deletion strains, locus YOR316C, strain cot1, stronger effect = lower value 0.993 | S. cerevisiae deletion strains, locus YPL051W, strain arl3, stronger effect = lower value 0.957 | S. cerevisiae deletion strains, locus YPL078C, strain atp4, stronger effect = lower value 0.994 | S. cerevisiae deletion strains, locus YPL106C, strain sse1, stronger effect = lower value 0.987 | S. cerevisiae deletion strains, locus YPL240C, strain hsp82, stronger effect = lower value 0.991 | S. cerevisiae deletion strains, locus YPL256C, strain CLN2, stronger effect = lower value 1.06 | S. cerevisiae deletion strains, locus YPR119W, strain clb2, stronger effect = lower value 1 | S. cerevisiae deletion strains, locus YPR141C, strain kar3, stronger effect = lower value 1 | S. cerevisiae deletion strains, locus YPR163C, strain tif3, stronger effect = lower value 0.999 | S. cerevisiae deletion strains, locus YPR167C, strain met16, stronger effect = lower value 1 | S. cerevisiae deletion strains, strain wtn01, stronger effect = lower value 0.982 | S. cerevisiae strains, strain wild type, stronger effect = lower value 1.01
